Source: PubChem
In the library only some 9% were active in any assay of this set; here they are far more common.
HPGD block – inhibitors of human 15-hydroxyprostaglandin dehydrogenase (HPGD); purified HPGD, NADH fluorescence kinetic, PGE2 substrate; 150,000 tested, 4.3% active; AID 894; Potency, µM, for inactives: at the top dose activity change, negative = inhibition, usual class: inhibitors; active = well fitted inhibition curve with a large enough effect, not every such curve was filed as active; inconclusive = small, poorly fitted or top-dose-only effect, or another doubt; inactive = no such curve, though single readings can be large or run the other way; note: % is set by controls: 0 for no effect and ±100 for the full control effect
Target sequence (P15428 whole entry, looked up): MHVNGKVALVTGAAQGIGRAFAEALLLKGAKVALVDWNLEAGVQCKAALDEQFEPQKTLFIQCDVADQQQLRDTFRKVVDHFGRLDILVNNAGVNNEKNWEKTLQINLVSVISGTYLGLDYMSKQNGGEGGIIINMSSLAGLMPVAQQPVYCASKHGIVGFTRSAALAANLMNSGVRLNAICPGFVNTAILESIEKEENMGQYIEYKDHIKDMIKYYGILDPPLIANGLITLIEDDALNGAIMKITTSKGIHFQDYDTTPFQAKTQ
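NADH formation kinetics: reaction with 30 uM PGE2 and 1 mM NAD+ (final), 20 nM enzyme, Tris-HCl pH 8 with Tween 20, after 15 min compound preincubation at room temperature. Fluorescence change, last versus first of five reads.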
HttQ103 aggreg – inhibitors of mutant huntingtin aggregate formation in PC12 cells. PC12 HttQ103-GFP aggregates, Acumen cytometry, 40 h. Potency, µM (top dose mostly 46.1 µM), for the others: top-dose activity change, negative = inhibition, usual class: inhibitors. AID 1688. 220,000 tested, 1.1% active; note: % is set by controls: 0 for no effect and ±100 for the full control effect; nearly all actives have a fitted effect of over 60% in size
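PC12/HTTQ103-GFP, ecdysone-inducible; teb 100 nM; cpd qHTS titration; GFP aggregates read on laser cytometer, Ex 488/Em 500-530 nm.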
Luc counter – counter-screen: inhibitors of Kinase-Glo firefly luciferase; Q27757; Kinase-Glo luciferase, ATP luminescence, 8 min; Potency, µM (titrated, usually from 38.3 µM), for the others: top-dose activity change, negative = inhibition, usual class: inhibitors; 200,000 tested, 0.28% active; AID 1379; note: % is set by controls: 0 for no effect and ±100 for the full control effect; nearly all actives have a fitted effect of over 60% in size
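Inhibition of Kinase-Glo luciferase light generation was assessed at 10 uM ATP in pH 7.2 imidazole buffer, with luminescence measured after eight minutes at ambient temperature.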
LMNA splice mod – LMNA splicing modulation | 200,000 tested, 0.01% active | AID 1487 | Potency, µM (doses to about 46.1 µM), for the others: at the top dose ratio change, negative = inhibition, hits mostly inhibitors | HeLa LMNA splicing GFP/RFP minigene ratio, 48 h; active = well fitted inhibition curve with a large enough effect in the signal ratio, with a control signal flat, not every such curve was filed as active; inconclusive = small, poorly fitted or top-dose-only effect, or effect the other way, or a change in a side signal; the % refers to the signal ratio; note: % is set by controls: 0 for no effect and ±100 for the full control effect
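S3 HeLa cells stably expressing lamin A-EGFP splicing minigene plus DsRed2, 600 cells/well, 48 h compound exposure at 37C. Laser-scanning cytometry; analysed as GFP (500-530 nm)/RFP (575-640 nm) total intensity ratio; 0.5% DMSO vehicle.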
ALDH1A1 block – blocks purified human ALDH1A1 activity; P00352; Potency, µM (highest dose often 75.3 µM), inactives show top-dose activity, negative = inhibition, actives largely listed as inhibitors; AID 1030; Purified ALDH1A1, NADH fluorescence, propionaldehyde substrate; 220,000 tested, 7.3% active; active = well fitted inhibition curve with a large enough effect, not every such curve was filed as active; inconclusive = small, poorly fitted or top-dose-only effect, or another doubt; inactive = no such curve, though single readings can be large or run the other way;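 note: plate controls were no enzyme wells and a reference inhibitor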
HTT cytoprotect – Huntington cell model cytoprotection by ATP luminescence. PC12 HTT-Q103 induced, cytoprotection, ATP luminescence, 40 h. Potency, µM (series often up to 56.4 µM), inactives show cytoprotection (ATP increase), most hits filed as activators. 230,000 tested, 0.14% active; note: % of control where 0% means no effect; nearly all actives have a fitted effect of over 45% in size
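Huntington model: PC12 line, ecdysone-inducible HTTQ103 exon1–GFP, tebufenozide 100 nM. Test articles in a dose series. Endpoint luminescence from cellular ATP.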
Active calls of the source: *; [ ] = another dose, or the depositor's remark. Unless noted, calls come from the whole dose curve; as a rule, active = well fitted curve in the direction sought with a large enough effect; inconclusive = small, poorly fitted or top-dose-only effect, or another doubt; inactive = no such curve, though single readings can be large; an effect the other way counts as inactive or inconclusive. Potency is the fitted concentration of half-maximal effect.

Screening COC(=O)c1cc(CSc2nnc(-c3ccccc3)c(-c3ccccc3)n2)oc1C returned HPGD block inconclusive, HttQ103 aggreg 4%, Luc counter -1%, LMNA splice mod inconclusive, ALDH1A1 block 16µM* and HTT cytoprotect -9%.
For O=C(CN(C(=O)c1cc2c(s1)CCC2)C1CCCC1)NCc1cccs1 the results were HPGD block -6%, HttQ103 aggreg inconclusive, Luc counter 11%, LMNA splice mod 7%, ALDH1A1 block 16µM* and HTT cytoprotect -16%.
Screening COc1ccccc1N1CCN(C/C(O)=C(\C#N)c2nc(-c3ccccc3)cs2)CC1 returned HPGD block -21%, HttQ103 aggreg -10%, Luc counter -7%, LMNA splice mod 10%, ALDH1A1 block 11µM* and HTT cytoprotect -19%[0.074 µM].
For O=C(Nc1cc(S(=O)(=O)N2CCOCC2)ccc1N1CCCCC1)c1cc(-c2ccccn2)nc2ccccc12 the results were HttQ103 aggreg inconclusive, Luc counter 0%, ALDH1A1 block 7.1µM* and HTT cytoprotect -18%[10 µM].
For CCCc1nc2sc3c(SCC(=O)NCc4ccco4)ncnc3c2c2c1CCC2 the results were HPGD block inconclusive, HttQ103 aggreg inconclusive, Luc counter 13%, LMNA splice mod inconclusive, ALDH1A1 block 25µM* and HTT cytoprotect -1%[0.074 µM].
Screening COc1ccc(N2CCN(C(=O)c3ccc(CS(=O)(=O)c4ccc(OC)cc4)o3)CC2)cc1 returned HPGD block -5%, HttQ103 aggreg 3%, Luc counter 2%, LMNA splice mod 1%, ALDH1A1 block 1% and HTT cytoprotect -40%.
For CN(c1ccc(C(=O)NCC2CCCO2)cc1)S(=O)(=O)c1ccccc1 (centres undefined) the results were HPGD block 14µM*, HttQ103 aggreg -14%, Luc counter 0%, LMNA splice mod 0%, ALDH1A1 block 15% and HTT cytoprotect -5%.
Screening O=C(Cc1cc(=O)[nH][nH]1)N/N=C/C=C/c1ccccc1 returned HPGD block -12%, HttQ103 aggreg 1%, Luc counter -5%, LMNA splice mod inconclusive, ALDH1A1 block 4% and HTT cytoprotect 4%.
Screening C/C(=N\N1C(=O)CSC1=S)c1ccc(Br)cc1 returned HttQ103 aggreg 19%, Luc counter -1%, LMNA splice mod inconclusive, ALDH1A1 block 25µM* and HTT cytoprotect inconclusive.
Screening Cc1ccnc(NC(=O)CC(c2ccccc2)c2ccccc2)n1 returned HttQ103 aggreg 5%, Luc counter 2%, LMNA splice mod -9%[46 µM], ALDH1A1 block -9% and HTT cytoprotect -32%.
For O=C(Nc1ccccc1Cl)c1cccc(COc2cc(Cl)ccc2Cl)c1 the results were HPGD block inconclusive, HttQ103 aggreg -6%, Luc counter -2%, LMNA splice mod 27%, ALDH1A1 block 3% and HTT cytoprotect -23%.
C=CCn1c(C)cc(C(=O)CSc2nc3ccccc3c(=O)[nH]2)c1C was read as HPGD block 2.8µM*, HttQ103 aggreg -30%, Luc counter 5%, LMNA splice mod inconclusive, ALDH1A1 block inconclusive and HTT cytoprotect -10%[10 µM].
Cc1cccc(-c2nnc3sc(-c4ccccc4C)nn23)c1 was read as HPGD block -25%, HttQ103 aggreg 11µM*, Luc counter -1%, LMNA splice mod inconclusive, ALDH1A1 block -8% and HTT cytoprotect -31%[0.074 µM].
Screening CCCCn1cnc2c(c(-c3ccccc3)c(-c3ccccc3)n2Cc2ccco2)c1=N returned HttQ103 aggreg -1%[9.22 µM] and HTT cytoprotect 1%[10 µM].
Cc1ccc(SCc2[nH]nc3c2C2(C(=O)Nc4ccc(F)cc42)C(C#N)=C(N)O3)cc1 (centres undefined) was read as HPGD block 1%, HttQ103 aggreg 33%, Luc counter 19%, LMNA splice mod inconclusive, ALDH1A1 block 2.2µM* and HTT cytoprotect 3%.
`O=c1c2c(-c3cccs3)csc2[nH]c(=S)n1-c1ccccc1` gave HPGD block 28µM*, HttQ103 aggreg -5%, Luc counter -4%, LMNA splice mod -6%, ALDH1A1 block 22µM* and HTT cytoprotect -21%.
CCOc1cc(/C=C2/NC(=O)NC2=O)cc(Br)c1OCc1ccc(C(=O)O)cc1 was read as HttQ103 aggreg 24%, Luc counter -1%, ALDH1A1 block -15% and HTT cytoprotect 3%.
`CS(=O)(=O)N(CC(=O)Nc1ccc(CC#N)cc1)c1ccc(C23CC4CC(CC(C4)C2)C3)cc1` gave HPGD block -9%, HttQ103 aggreg 22µM*, Luc counter 1%, LMNA splice mod inconclusive, ALDH1A1 block 9% and HTT cytoprotect 41%[10 µM].
`O=C(N/N=C\c1ccco1)Nc1cccc(Cl)c1` gave HPGD block -29%, HttQ103 aggreg 12%, Luc counter 0%, LMNA splice mod -7%, ALDH1A1 block 28µM* and HTT cytoprotect 21%[10 µM].
`CCOc1ccc(CNC(=O)C2CCCN(S(C)(=O)=O)C2)cc1OC` (centres undefined) gave HPGD block -5%, HttQ103 aggreg -6%, Luc counter 4%, LMNA splice mod -1%, ALDH1A1 block -1% and HTT cytoprotect 19%[10 µM].
For CCOC(=O)C1=C(Cc2ccc(Cl)cc2)C(=O)c2ccccc2C1=O the results were HPGD block 3.5µM*, HttQ103 aggreg 19%, Luc counter -9%, LMNA splice mod inconclusive, ALDH1A1 block inconclusive and HTT cytoprotect -70%.
O=C(CCCOc1ccc(Cl)cc1)Nc1ccc(N2CCOCC2)cc1 was read as HttQ103 aggreg 12%[9.22 µM], Luc counter -5%, ALDH1A1 block 0% and HTT cytoprotect 15%[10 µM].
For CC1CC(C)CN(C(=O)CCCn2c(=S)[nH]c3ccccc3c2=O)C1 (centres undefined) the results were HPGD block 25µM*, HttQ103 aggreg 2%, Luc counter 0%, LMNA splice mod -1%, ALDH1A1 block inconclusive and HTT cytoprotect -3%.
`COc1ccccc1N(C(=O)NCc1ccccc1)C1=NCC(C)S1` (centres undefined) gave HPGD block -7%, HttQ103 aggreg 10%, Luc counter 0%, LMNA splice mod 16%, ALDH1A1 block -6% and HTT cytoprotect -37%.
For CCC(=O)NNc1cccc(Cl)n1 the results were HPGD block -3%, HttQ103 aggreg -3%, Luc counter 1%, LMNA splice mod -4%, ALDH1A1 block 14% and HTT cytoprotect -11%.
CC(C)c1ccc(C(=O)NCc2ccc(Cl)cc2)cc1 was read as HPGD block -6%, HttQ103 aggreg -11%, Luc counter 0%, LMNA splice mod -5%, ALDH1A1 block 1% and HTT cytoprotect -24%[10 µM].
Screening Cc1nc2ccccc2c(=O)n1/N=C/c1c(O)ccc2ccccc12 returned HttQ103 aggreg 19%[9.22 µM], Luc counter 0%, LMNA splice mod inconclusive, ALDH1A1 block 5% and HTT cytoprotect 19%[10 µM].
